FBPA coupling cs: inhibits coupling enzyme system, counter-screen for aldolase hits | 290,000 tested, 0.67% active | activity change, negative = inhibition, % at 58.2 µM, hits read low | AID 2472 | coupling enzyme system counterscreen, AmpLite Red fluorescence; in the data active = activity change below about -30%
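Final compound at 57.5 uM, incubated 10 min at RT with coupling enzyme reagent (glyceraldehyde-3-phosphate), then 20 min with substrate and AmpLite Red detection. Fluorescence read at 525/598 nm; tests interference with the coupling assay, not aldolase inhibition.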
Tau fibril FP: tau fibrillization inhibition (FP) | Potency, µM (doses to about 57.7 µM), for inactives: top-dose activity, negative = inhibition, most hits filed as inhibitors | K18 P301L tau heparin fibrillization, Alexa594 FP, 6 h | 280,000 tested, 0.39% active; note: potency is the fitted concentration of half-maximal effect; nearly all actives have a fitted effect of over 55% in size
Target sequence (P10636 561-689 P618L limits assumed): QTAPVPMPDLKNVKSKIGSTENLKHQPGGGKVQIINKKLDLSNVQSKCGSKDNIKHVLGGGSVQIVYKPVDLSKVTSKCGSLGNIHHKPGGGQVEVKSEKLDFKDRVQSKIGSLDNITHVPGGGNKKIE
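Human tau K18 […] P301L fragment, 15 uM unlabeled plus 0.24 uM Alexa 594-labeled tau (final), with compound and 20 uM heparin in 100 mM sodium acetate pH 7; 6 hr at 37 C, then Alexa 594 FP read.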
Sfp inh: inhibitors of Bacillus subtilis Sfp phosphopantetheinyl transferase. Q9F4F7. Biochemical Sfp PPTase activity, qHTS. Potency, µM, for the others: largest response in the series, negative = inhibition, hits mostly inhibitors. 310,000 tested, 3.5% active. AID 1490;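 note: the enzyme is Sfp with the accession as filed and its product quenches rhodamine fluorescence; potency is the fitted concentration of half-maximal effect; 0% = enzyme reaction without inhibitor and -100% = no enzyme wells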
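With Hepes-Na pH 7.6 buffer containing 10 mM MgCl2, Sfp (15 nM) modified BHQ-2-YbbR (12.5 uM) using rhodamine-CoA (5 uM). Two reads 30 minutes apart at 525/598 nm yielded each well's rate.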
Tau fibril ThT: tau fibrillization inhibition (ThT binding) | recombinant tau K18 P301L, heparin-induced fibrillization, ThT fluorescence | 270,000 tested, 2.1% active | Potency, µM (doses to about 57.4 µM), without a hit: at the top dose activity, negative = inhibition, most hits filed as inhibitors | P10636; note: potency is the fitted concentration of half-maximal effect; nearly all actives have a fitted effect of over 55% in size
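Using a mix of unlabeled (15 uM) and Alexa 594-labeled (0.24 uM) tau K18 P301L, heparin-triggered fibrillization over 6 hr at 37 C was scored by ThT fluorescence.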
Tau fluor cs: counter-screen for tau fibril formation inhibitors. Potency, µM (titrated, usually from 57.7 µM), for inactives: at the top dose activity change, negative = decrease. 280,000 tested, 0.93% active. tau K18 P301L (four-repeat tau fragment) Alexa594 fluorescence, heparin fibrillization. AID 1463; note: potency is the fitted concentration of half-maximal effect; nearly all actives have a fitted effect of over 55% in size
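Human K18 P301L tau (15 uM unlabeled plus 0.24 uM Alexa 594-labeled, final) in 100 mM sodium acetate pH 7 was mixed with compound and 20 uM heparin and incubated 6 hr at 37 C.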
An asterisk follows results filed as active; ? = inconclusive; nt = no result shown; ! = not active in a repeat; [ ] = remark or other dose. Most compounds without a hit are left out; they make up all but 5.2% or so of the library. Unless noted, calls come from the whole dose curve; as a rule, active = well fitted curve in the direction sought with a large enough effect; inconclusive = small, poorly fitted or top-dose-only effect, or another doubt; inactive = no such curve, though single readings can be large; an effect the other way counts as inactive or inconclusive. Unless noted, % is set by controls: 0 for no effect and ±100 for the full control effect.

SMILES	FBPA coupling cs	Tau fibril FP	Sfp inh	Tau fibril ThT	Tau fluor cs
O=C(NCCc1ccccc1)c1ccc(NCC2CCCO2)c([N+](=O)[O-])c1 (stereo not given)	1	10%	-14%	16µM*	-20%
CCCCCC(=O)Nc1nc(C)c(-c2csc(Nc3cc(Cl)ccc3OC)n2)s1	-2	2%	-5%	?	?
CN1CCc2c(sc(/N=C/c3c[nH]c4ccccc34)c2C(N)=O)C1	-18	?	?	10µM*	?
Nc1ccnc2c1ncn2[C@@H]1O[C@H](CO)[C@@H](O)[C@H]1O	nt	1%	15%	6%	7%
COc1ccc(OC)c(NC(=O)C(C)n2c(=O)c(-c3ccccc3NC(C)=O)nc3ccccc32)c1 (stereo not given)	nt	-5%	nt	7%	6%
Cc1ccc(-n2c(Cn3c(C)nc4ccccc43)n[nH]c2=S)cc1	1	9%	-21%	0%	-1%
CCC/C=C1/CCCOC(C(=O)NCCOC)(C(F)(F)F)C1 (stereo not given)	4	nt	4%	nt	nt
Cc1ccc(-c2nc3c(c(=O)c4ccccc4n3C)c(=O)n2Cc2ccco2)cc1	6	?	4µM*	?	-2%
COCCCNC1=C(Cl)C(=O)c2ccccc2C1=O	-21	6%	1%	?	-12%
O=C1c2ccc([N+](=O)[O-])cc2NC(c2ccco2)N1/N=C/c1ccco1 (stereo not given)	-25	10%	?	13µM*	?
Cc1ccc(S(=O)(=O)NNc2ccccc2)c(C)c1	-6	?	18µM*	22µM*	-14%
Cc1ccc(C(=O)Nc2nc(=O)[nH]s2)cc1	3	-3%	19%	-4%	1%
O=C(O)/C=C/C(=O)Nc1ccc(SC(F)(F)F)cc1	17	-3%	8%	0%	-1%
O=C(c1cc(-c2cccc(Cl)c2)on1)N1CCCCC1	nt	1%	nt	-12%	-20%
Cc1[nH]c(=O)c(C#N)cc1-c1ccc2nccn2c1	3	-5%	-3%	6%	-2%
O=C1N/C(=C/c2ccc(N3CCOCC3)cc2)C(=O)N1Cc1ccc(F)cc1	2	?	10%	?	-30%
O=C(CS(=O)c1ccc(C(F)(F)F)cc1[N+](=O)[O-])Oc1ccc(Cl)cc1 (stereo not given)	-15	?	-3%	22µM*	?
Nc1c(Cl)cc2c(c1Oc1ccccc1)C(=O)c1ccccc1C2=O	5	7%	-7%	?	14µM*[quencher]
CC(C)OC(=O)CN1C(=O)S/C(=C/c2ccc(N3CCCCC3)o2)C1=O	-38*	18%	8.9µM*	?	-8%
CN(C)CCOCCOc1ccccc1-c1ccccc1	nt	4%	79µM*	2%	-6%
COC(=O)c1ccc(Cl)cc1NC(=O)N1CCCn2nc(C)cc21	nt	-4%	nt	-6%	-15%
O=C(O)CCn1c2ccccc2c2nc3ccccc3nc21	5	nt	17%	nt	nt
O=C(CNC(=O)/C=C/c1ccco1)N=Nc1c(O)[nH]c2ccccc12	1	nt	20µM*	nt	nt
CCOc1ccc(-c2nc(CN(Cc3ccccc3)C[C@@H]3CCC(=O)N3)c(C)o2)cc1	-8	4%	79µM*	-22%	5%
Cc1cc(=O)n2[nH]c(C(F)(F)F)c(-c3ccccc3)c2n1	4	nt	18%	nt	nt
SMILES	FBPA coupling cs	Tau fibril FP	Sfp inh	Tau fibril ThT	Tau fluor cs
Cc1nc(C2CCC3C4CCC5=CC(=O)CC[C@]5(C)C4CC[C@]23C)cs1 (stereo not given in full)	0	3%	79µM*	?	12%
COc1cccc(C2C(C#N)=C(N)Oc3cc(C)n(Cc4ccco4)c(=O)c32)c1 (stereo not given)	0	2%	7.9µM*	?	-17%
CC1=C(C(=O)OCC(C)C)C2(O)C(=O)c3ccccc3C2(O)N1 (stereo not given)	0	?	-18%	7.9µM*	-10%
Clc1cccc(-c2ccc(C=Nc3ccc(N4CCOCC4)cc3)o2)c1Cl	-16	-24%	?	13µM*	?
CCC(CC)C(=O)Nc1ccc(OCc2cc(=O)n3ccc(C)cc3n2)cc1	nt	-3%	nt	-1%	2%
CCN(CC)CCN(C(=O)c1ccc(S(=O)(=O)N2CCCCC2)cc1)c1nc2cc3c(cc2s1)OCO3	-1	-6%	7%	-5%	-10%
C[C@H]1C[C@@H]2[C@H]3CCC4=CC(=O)C=C[C@@]4(C)[C@@]3(Cl)[C@@H](O)C[C@]2(C)[C@]1(OC(=O)c1ccco1)C(=O)CCl	-4	nt	35µM*	nt	nt
CC(C)c1cnc2c(c1SCc1cccc(F)c1)c(=O)n(C)c(=O)n2C	nt	2%	nt	-13%	-9%
Cc1ccc(/C=N/n2c(C3CCCCC3)n[nH]c2=S)cc1	0	nt	50µM*	nt	nt
CN1CCN(S(=O)(=O)c2ccc(NC(=S)NC(=O)c3ccc(Cl)cc3)cc2)CC1	-5	-2%	22µM*	-16%	-25%
S=C(NCC1CCCO1)c1ccc(Br)cc1 (stereo not given)	1	nt	20µM*	nt	nt
CCN1CCN(Cc2ccc(NC(=O)c3ccc(C)c(NC(=O)c4ccc5n[nH]nc5c4)c3)cc2C(F)(F)F)CC1	8	1%	-1%	6%	4%
CCOc1ccc(-c2nc(SCC(=O)Nc3ccc4c(c3)OCCO4)c(-c3ccc(F)cc3)[nH]2)cc1	nt	-14%	nt	-10%	14µM*[quencher]
O=C1ON=C(c2ccccc2)/C1=C/c1ccc(O)cc1	0	nt	50µM*	nt	nt
CCOc1cccc(C(=O)N(Cc2ccc(CC)cc2)C2CCS(=O)(=O)C2)c1 (stereo not given)	nt	-1%	nt	-6%	-9%
COc1cccc(N2C(=O)CC(Nc3ccc(N4CCOCC4)cc3)C2=O)c1 (stereo not given)	-8	1%	?	14µM*	-25%
CCOC(=O)/C(=C/C=C1\Sc2cc(C)c(C)cc2N1CC)C(C)=O	-1	8%	16µM*	10µM*	-28%
O=C1C=CC2=C3c4cc(O)c(O)cc4CC3(O)COC2=C1O (stereo not given)	-38*!	7.9µM*	14µM*	3.2µM*	4µM*[quencher]
COc1ccc(C(=O)Nc2cccc(C(=O)OCc3cc(=O)n4nc(C5CC5)sc4n3)c2)cc1	nt	4%	nt	?	-2%
Cc1ccc(CCNC(=O)c2cn(C)c3ccc(S(=O)(=O)N4CCCCC4)cc3c2=O)cc1	nt	-13%	nt	5%	-13%
C=CCc1cccc(/C=N/NC(=O)CCCNc2ccc(C)cc2)c1O	-7	11%	22%	?	11µM*[quencher]
CC(C)CSC1=NSC2=NC(=O)/C(=C\c3ccccc3)C(=N)N12	6	-1%	33%	?	-18%
Cc1ccc(S(=O)(=O)/C=C\C#N)cc1	4	?	45µM*	?	-8%
COc1ccc(-n2c(-c3ccc(Cl)cc3Cl)n[nH]c2=S)c(OC)c1	-1	nt	16%	nt	nt
O=C(CCS(=O)(=O)c1nc(-c2ccc3c(c2)OCO3)cc(C(F)(F)F)n1)Nc1ccc(Br)cc1	nt	1%	nt	-5%	-14%
COc1ccc(NC(=S)NNC(=O)CNc2ccc(Cl)cc2)cc1	11	?	79µM*	-17%	-6%
